Measurements taken from the supplement of paper PMC6555819.

test system: PXR homodimer (NR concentration 270 nM); assay: PBM binding z-score (relative to random genomic background probes); higher = stronger binding; sequences stand for … in GC…GCGATTGACAGCGTAGAATGAAGG
Method in brief: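 Each nuclear receptor dimer, without ligand, was incubated for 1 h on custom Agilent 4×180K protein-binding microarrays. Binding was detected with antibodies against each partner (one per run), and scanned fluorescence was regression-normalized. The binding z-scores are referenced to random human genomic background probes.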

| Sequence | PBM binding z-score |
| --- | --- |
| CTACCAAGGTGAACAAGGTCGTTGACTACTATTC | 2.72 |
| GCTAGCTGGTCAGTAAAAGGTCACACACCGGTCG | 0.209 |
| AGTCAAAGTTCACTAGGTAACGTCAGATTCAGCT | 3.07 |
| CTCGAAAGGTAGGTTGAGGTGAGTATACGGATAA | -0.116 |
| TCATATAGGTAAATGCGAGGTGAAAGTCCGATCT | 0.0797 |
| TAGCCTAGGGCATTGGGCCAGTATAGTACGCATC | -0.779 |
| ATCTCTAGGTAAAGTTCAGTAAAAGATCGATAGA | 2.09 |
| CAGCCTAGGTCAGGGCTAGTATAGGAGGAACGTT | -0.363 |
| CAGACTAGGTCAGGGCCAGTATAGGAGGAACGTT | -0.249 |
| CCTCGGAGGACAGAAGGTCAGAGTTGTCCGCTTT | -0.24 |
| CTCGAAAGGTCGGTTGAGGTGAGTATCCGGATAA | -0.135 |
| ATCGAAAGGTCGAGGTGAGTATAGAGAAAGGGAA | 0.362 |
| AATACAGGGTCATCGTAGGCCAAAGTACGCACAG | 1.03 |
| CGTCCAAGCTCAATGCTAGGTCAGTGAAAGCATT | -0.275 |
| ATCTCTAGGTAAAGATAGTTCAGTGACTGCAAAT | 0.522 |
| TCTATTAGTTGAAGGGCAACCGGCGAGTCCGTTT | 0.705 |
| CTCGAAACGTCGGTTGAGGTGAGTATACGGATAA | -0.284 |
| ACTAGCAGGCCAAGGGACACTCAAGATTAGTCCG | -0.667 |
| TTACCAAGGTTAAGGTCGTTGATCCCTCTGTAGA | 1.3 |
| GCTGCTAGGTCAGGTTGGACAGCTAACGGGTACG | -0.273 |

| Sequence | PBM binding z-score |
| --- | --- |
| GCTATTCGTTGAAAGGGCAACCGAATGATTCTCG | -0.255 |
| CAAACTAGGTCAAAGGTCAATGTCGAGCCAACCA | 1.86 |
| ATATGTAGGTTATCGGGGCATTCAGTTTGCGCAT | 3 |
| TCTAGTTGGTCAAATGTCACACACTCGAAATGCG | 0.666 |
| CTACCAAGGTGAACAAGGTCGTTGGTTACTATTC | 2.32 |
| TCTTGTAGGTCAGCAGGTTAAGAAAGCTGGCCAA | -0.0454 |
| CGAACTTGGTCAGAACAGGACAGTGAAGGATGAT | 0.0699 |
| ACAGACAGGTGAGTGAAGGTAACTGAGCTGGACG | -0.00734 |
| TCTATTAGTTGAAGGGCATCCGACGAGTCCGTTT | 1.03 |
| AGTCAAAGTTCATCTAGGTAAAGTAAGATATGCT | 7.79 |
| CCTTACGGGTCAAGGTTACAGCACGGGTGGTACG | -0.0469 |
| CAAACTACGTCAAGGTCAAAGTCGGTTTGTGCCA | 2.94 |
| CCTCGGAGGACATCAGGAGGTCAGAGCTGCCAGA | 0.0732 |
| AGAACGAGGGCAATGAGTTGGTAGCACGGGTGGC | 1.44 |
| AGTTAAAGTTCAGGACGAGGTAACGTAAAGCACG | 1.51 |
| ACAGACAGGTGAGTGCAGGTAACTCAGCTGGACG | -0.0579 |
| TCATATAGGTAAAAGGTGAAAGCCGGTGTGGTAA | 0.293 |
| GCTGCTTGGTCAGGTTGGTCAGCTAACGGGTACG | -0.597 |
| CCTTACGGGTCACTCCAGGTTAGAGCATCGGAGT | 0.36 |
| CCTACTGGGCCAAAAAGGACATTGATGCCGATAA | 0.177 |
